Data from PubChem BioAssay (EPA / NIEHS).
The source made the active and inactive calls. Rule for the calls: active = hit-call score of the fitted dose curve at least 0.9, where 1 is the maximum; inactive = score below 0.9.

What was measured:
Conditions in all cases: mRNA level, 48 h; actives raise or lower the signal
[1] = read-out: Intercellular Adhesion Molecule 1 (ICAM1), ICAM1 (gene 3383); test: LTEA_HepaRG_ICAM1: Life Technologies and Expression Analysis (LTEA) Assay for Intercellular Adhesion Molecule 1 (ICAM1) using HepaRG (AID 2283507)
How it was run: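 ICAM1 transcript levels measured by qRT-PCR, normalized to three housekeeping genes (ACTB, GAPDH, POLR2A), after 48 h chemical exposure of HepaRG cells. Duplicate eight-point half-log series from 100 uM in 0.5% DMSO; gain or loss fitted against vehicle.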

[2] = read-out: Insulin-like growth factor-binding protein 1 (IGFBP1), IGFBP1 (gene 3484); test: LTEA_HepaRG_IGFBP1: Life Technologies and Expression Analysis (LTEA) Assay for Insulin-like growth factor-binding protein 1 (IGFBP1) using HepaRG (AID 2283508)
How it was run: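 Read-out is qRT-PCR transcript level normalized to three housekeeping genes, fitted in both directions against 0.5% DMSO. Differentiated HepaRG cells received eight half-log concentrations (top 100 uM) in duplicate for 48 h in serum-free induction medium.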

[3] = read-out: Interleukin 6 (IL6), IL6 (gene 3569); test: LTEA_HepaRG_IL6: Life Technologies and Expression Analysis (LTEA) Assay for Interleukin 6 (IL6) using HepaRG (AID 2283509)
How it was run: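 HepaRG, ~100,000 cells/well, 48 h pre-culture; serum-free induction medium; cmpd 8-pt half-log from 100 uM, 0.5% DMSO, duplicate, 48 h. Lysis in RLT, TaqMan qRT-PCR; gain or loss vs DMSO.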

[4] = read-out: Interleukin 6 Receptor (IL6R), IL6R (gene 3570); test: LTEA_HepaRG_IL6R: Life Technologies and Expression Analysis (LTEA) Assay for Interleukin 6 Receptor (IL6R) using HepaRG (AID 2283510)
How it was run: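 Differentiated HepaRG cells, plated 48 h, then exposed in duplicate for 48 h in serum-free induction medium to 8 half-log concentrations (top 100 uM, 0.5% DMSO). IL6R mRNA measured by TaqMan qRT-PCR, normalized to ACTB/GAPDH/POLR2A; bidirectional fit vs DMSO.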

[5] = read-out: Potassium channel subfamily K member 1 (KCNK1), KCNK1 (gene 3775); test: LTEA_HepaRG_KCNK1: Life Technologies and Expression Analysis (LTEA) Assay for Potassium channel subfamily K member 1 (KCNK1) using HepaRG (AID 2283511)
How it was run: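 Gain or loss of KCNK1 mRNA is the read-out, quantified by qRT-PCR against three housekeeping genes after 48 h chemical treatment of human HepaRG liver cells. Concentrations ran from 100 uM downward in half-log steps, vehicle 0.5% DMSO.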

[6] = read-out: Keratin 19 (KRT19), KRT19 (gene 3880); test: LTEA_HepaRG_KRT19: Life Technologies and Expression Analysis (LTEA) Assay for Keratin 19 (KRT19) using HepaRG (AID 2283512)
How it was run: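 KRT19 transcript measured by TaqMan qRT-PCR, referenced to three housekeeping genes, after HepaRG cells received test chemicals for 48 h. Eight half-log concentrations, top 100 uM, 0.5% DMSO vehicle; increases and decreases both fitted.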

[7] = read-out: JUN Transcription Factor, JUN (gene 3725); test: LTEA_HepaRG_JUN: Life Technologies and Expression Analysis (LTEA) Assay for JUN Transcription Factor using HepaRG (AID 2283513)
How it was run: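 HepaRG cells, 48 h post-plating, exposed 48 h in serum-free induction medium to 8-point half-log series (top 100 uM, 0.5% DMSO), duplicate; mRNA by qRT-PCR (TaqMan, Fluidigm), normalized to ACTB/GAPDH/POLR2A; bidirectional fit vs DMSO.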

[8] = read-out: Lipase C (LIPC), LIPC (gene 3990); test: LTEA_HepaRG_LIPC: Life Technologies and Expression Analysis (LTEA) Assay for Lipase C (LIPC) using HepaRG (AID 2283514)
How it was run: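 Read-out is LIPC transcript level by TaqMan qRT-PCR, normalized to three housekeeping genes, after 48 h chemical treatment of human HepaRG liver cells. Curves span eight concentrations topping at 100 uM; activity in either direction scored relative to 0.5% DMSO.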

[9] = read-out: Lipoprotein lipase (LPL), LPL (gene 4023); test: LTEA_HepaRG_LPL: Life Technologies and Expression Analysis (LTEA) Assay for Lipoprotein lipase (LPL) using HepaRG (AID 2283515)
How it was run: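 Read-out is LPL transcript level by qRT-PCR, normalized to three housekeeping genes and fitted bidirectionally against the DMSO control. Human HepaRG cells received chemicals for 48 h at up to 100 uM.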

[10] = read-out: MicroRNA 122 (MIR122), gene 406906; test: LTEA_HepaRG_MIR122: Life Technologies and Expression Analysis (LTEA) Assay for MicroRNA 122 (MIR122) using HepaRG (AID 2283516); note: the transcript read is the microRNA miR-122
How it was run: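 Differentiated human HepaRG cells in serum-free induction medium exposed 48 h to 8 half-log concentrations from 100 uM in 0.5% DMSO, duplicate. MIR122 quantified by Fluidigm TaqMan qRT-PCR, normalised to ACTB, GAPDH, POLR2A; fold change fitted bidirectionally versus DMSO.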

[11] = read-out: matrix metalloproteinase-10 (MMP10), MMP10 (gene 4319); test: LTEA_HepaRG_MMP10: Life Technologies and Expression Analysis (LTEA) Assay for matrix metalloproteinase-10 (MMP10) using HepaRG (AID 2283517)
How it was run: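 Gain or loss of MMP10 mRNA is fitted relative to the 0.5% DMSO vehicle. The human hepatic line HepaRG receives a 48-hour serum-free exposure, in duplicate, with a maximum concentration of 100 uM.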

[12] = read-out: MYC, MYC (gene 4609); test: LTEA_HepaRG_MYC: Life Technologies and Expression Analysis (LTEA) Assay for MYC using HepaRG (AID 2283518)
How it was run: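 MYC transcript changes, up or down relative to 0.5% DMSO, from TaqMan qRT-PCR normalized to three housekeeping genes. Human HepaRG cultures received chemicals for 48 h at eight half-log concentrations up to 100 uM, in duplicate.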

[13] = read-out: matrix metalloproteinase-3 (MMP3), MMP3 (gene 4314); test: LTEA_HepaRG_MMP3: Life Technologies and Expression Analysis (LTEA) Assay for matrix metalloproteinase-3 (MMP3) using HepaRG (AID 2283519)
How it was run: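 HepaRG, human; 48 h dosing, 8 conc. (max 100 uM, half-log), duplicate, 0.5% DMSO. Readout: MMP3 transcript by Fluidigm TaqMan qRT-PCR, ACTB/GAPDH/POLR2A-normalised. Gain or loss fitted vs DMSO.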

[14] = read-out: Paternally Expressed 10 (PEG10), PEG10 (gene 23089); test: LTEA_HepaRG_PEG10: Life Technologies and Expression Analysis (LTEA) Assay for Paternally Expressed 10 (PEG10) using HepaRG (AID 2283520)
How it was run: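 Differentiated HepaRG cells exposed 48 h in serum-free induction medium to eight half-log concentrations topping at 100 uM, 0.5% DMSO, in duplicate. PEG10 mRNA quantified by TaqMan qRT-PCR, normalized to ACTB, GAPDH and POLR2A; bidirectional fit versus DMSO.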

[15] = read-out: Protein phosphatase 2A (PPP2R4), PTPA (gene 5524); test: LTEA_HepaRG_PPP2R4: Life Technologies and Expression Analysis (LTEA) Assay for Protein phosphatase 2A (PPP2R4) using HepaRG (AID 2283522)
How it was run: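 Differentiated human HepaRG cells in serum-free induction medium were exposed 48 h to 8 concentrations (top 100 µM, half-log steps, duplicate) in 0.5% DMSO. PPP2R4 mRNA was measured by TaqMan qRT-PCR, normalised to ACTB, GAPDH and POLR2A, and fitted bidirectionally versus DMSO.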

[16] = read-out: Phosphatase and tensin (PTEN), PTEN (gene 5728); test: LTEA_HepaRG_PTEN: Life Technologies and Expression Analysis (LTEA) Assay for Phosphatase and tensin (PTEN) using HepaRG (AID 2283523)
How it was run: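 Read-out is PTEN transcript level by multiplexed TaqMan qRT-PCR after 48 h chemical treatment of human HepaRG cultures in serum-free induction medium. Concentrations spanned 100 uM downward in half-log steps, 0.5% DMSO throughout; activity fitted in both directions against vehicle.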

[17] = read-out: solute carrier (SLC22A1), SLC22A1 (gene 6580); test: LTEA_HepaRG_SLC22A1: Life Technologies and Expression Analysis (LTEA) Assay for solute carrier (SLC22A1) using HepaRG (AID 2283524)
How it was run: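 HepaRG (human liver line), 48 h dosing in serum-free induction medium; 8 conc., half-log down from 100 uM, 0.5% DMSO vehicle, duplicates. Endpoint: SLC22A1 mRNA, qRT-PCR, housekeeping-normalized; gain/loss fit vs DMSO.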

[18] = read-out: Pyruvate Dehydrogenase Kinase 4 (PDK4), PDK4 (gene 5166); test: LTEA_HepaRG_PDK4: Life Technologies and Expression Analysis (LTEA) Assay for Pyruvate Dehydrogenase Kinase 4 (PDK4) using HepaRG (AID 2283525)
How it was run: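 In this multiplexed human HepaRG expression assay, cells are treated 48 h with test chemicals across an eight-point range starting at 100 uM. PDK4 mRNA changes, normalized to ACTB/GAPDH/POLR2A, are fitted in both directions relative to vehicle.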

[19] = read-out: NAD(P)H dehydrogenase [quinone] 1 (NQO1), NQO1 (gene 1728); test: LTEA_HepaRG_NQO1: Life Technologies and Expression Analysis (LTEA) Assay for NAD(P)H dehydrogenase [quinone] 1 (NQO1) using HepaRG (AID 2283526)
How it was run: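 Differentiated human HepaRG cells in serum-free induction medium, dosed in duplicate for 48 h at 8 half-log concentrations up to 100 uM in 0.5% DMSO. NQO1 mRNA by qRT-PCR normalized to ACTB, GAPDH, POLR2A; bidirectional fit versus DMSO baseline.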

[20] = read-out: Nuclear factor NF-kappa-B p105 subunit (Homo sapiens) (UniProt P19838); test: LTEA_HepaRG_NFKB1: Life Technologies and Expression Analysis (LTEA) Assay for Nuclear Factor Kappa B Subunit 1 (NFKB1) using HepaRG (AID 2283521)
How it was run: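 HepaRG, 48 h exposure; 8-pt half-log series from 100 uM in 0.5% DMSO; duplicates. Readout: NFKB1 mRNA by qRT-PCR (Fluidigm arrays), housekeeping-normalized. Gain/loss fit vs DMSO baseline.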

Measured: AC50

Chain of Nuclear factor NF-kappa-B p105 subunit (Homo sapiens) (P19838 whole entry, looked up): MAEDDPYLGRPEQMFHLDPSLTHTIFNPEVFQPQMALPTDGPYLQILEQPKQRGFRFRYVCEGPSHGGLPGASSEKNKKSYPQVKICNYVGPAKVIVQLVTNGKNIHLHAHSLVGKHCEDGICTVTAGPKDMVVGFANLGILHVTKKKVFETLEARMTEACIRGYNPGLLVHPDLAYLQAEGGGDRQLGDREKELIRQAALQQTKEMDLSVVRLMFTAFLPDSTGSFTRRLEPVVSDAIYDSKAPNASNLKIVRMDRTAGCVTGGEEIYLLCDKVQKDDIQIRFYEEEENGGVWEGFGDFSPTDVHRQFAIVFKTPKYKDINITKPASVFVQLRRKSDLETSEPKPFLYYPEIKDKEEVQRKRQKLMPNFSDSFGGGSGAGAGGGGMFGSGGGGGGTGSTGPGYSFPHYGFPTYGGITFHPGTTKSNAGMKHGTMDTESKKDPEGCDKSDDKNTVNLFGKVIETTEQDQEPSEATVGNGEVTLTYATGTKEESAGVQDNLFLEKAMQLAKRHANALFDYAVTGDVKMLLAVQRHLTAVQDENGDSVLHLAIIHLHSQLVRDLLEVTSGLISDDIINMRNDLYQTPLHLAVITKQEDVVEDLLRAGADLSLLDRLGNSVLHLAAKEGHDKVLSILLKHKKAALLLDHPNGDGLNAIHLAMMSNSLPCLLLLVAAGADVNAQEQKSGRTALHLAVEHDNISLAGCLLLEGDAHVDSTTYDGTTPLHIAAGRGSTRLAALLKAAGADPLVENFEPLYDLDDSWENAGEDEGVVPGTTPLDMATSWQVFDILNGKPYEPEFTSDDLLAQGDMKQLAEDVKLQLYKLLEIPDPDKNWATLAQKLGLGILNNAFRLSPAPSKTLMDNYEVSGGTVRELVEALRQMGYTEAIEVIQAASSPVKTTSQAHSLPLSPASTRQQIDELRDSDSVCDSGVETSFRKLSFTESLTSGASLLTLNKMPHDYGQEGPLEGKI

CC(=O)[C@H]1CC[C@H]2[C@@H]3CCC4=CC(=O)CC[C@]4(C)[C@H]3CC[C@]12C
inactive: [9]
active: [1] 33.3 µM | [2] 27.4 µM | [3] 83.5 µM | [4] 50 µM | [5] 56.6 µM | [6] 50 µM | [7] 50 µM | [8] 34.6 µM | [10] 32.3 µM | [11] 61.9 µM | [12] 34.3 µM | [13] 66 µM | [14] 7.52 µM | [15] 87.5 µM | [16] 87.5 µM | [17] 38.2 µM | [18] 22.9 µM | [19] 62.1 µM

O=C(Nc1ccc([N+](=O)[O-])cc1Cl)c1cc(Cl)ccc1O
inactive: [9] | [10] | [20]
active: [1] 6.3 µM | [2] 2.13 µM | [3] 3.29 µM | [4] 2.13 µM | [5] 4.02 µM | [6] 1.48 µM | [7] 2.42 µM | [8] 4.31 µM | [11] 3.43 µM | [12] 2.28 µM | [13] 4.24 µM | [14] 1.99 µM | [15] 3.47 µM | [16] 4.53 µM | [17] 5.5 µM | [18] 4.31 µM | [19] 13.4 µM

CCOC(=O)C(C)Oc1ccc(Oc2nc3ccc(Cl)cc3o2)cc1 (configuration not stated)
active: [17] 9.92 µM
not listed: [18]
inactive: all other assays above

CCN(CC)C(=O)c1cccc(C)c1
not listed: [18] | [20]
inactive: all other assays above

CC(=O)S[C@@H]1CC2=CC(=O)CC[C@]2(C)[C@H]2CC[C@@]3(C)[C@@H](CC[C@@]34CCC(=O)O4)[C@H]12
active: [4] 63.3 µM | [8] 50 µM | [10] 67.5 µM | [11] 76.1 µM | [17] 55.5 µM
not listed: [18] | [20]
inactive: all other assays above

Oc1ccc(C(c2ccc(O)cc2)C(Cl)(Cl)Cl)cc1
inactive: [5]
active: [1] 79.3 µM | [2] 88.5 µM | [3] 77.1 µM | [4] 87.8 µM | [6] 50 µM | [7] 91.7 µM | [8] 78.8 µM | [9] 85 µM | [10] 87.5 µM | [11] 78.6 µM | [12] 78 µM | [13] 90.5 µM | [14] 74.8 µM | [15] 82.3 µM | [16] 76.9 µM | [17] 92.3 µM | [19] 82.7 µM
